Source: PubChem BioAssay (several laboratories)
Most compounds without a hit are left out; they make up all but 2.7% or so of the library.
14-3-3 Bad inh: disrupts binding of bovine 14-3-3 zeta to phospho-Bad peptide | P63103 | TR-FRET 14-3-3zeta/Dy647-pBad peptide displacement, 1 h | inhibition, % at 21.7 µM | 220,000 compounds, 0.71% hits | AID 781;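 active means inhibition above about 70%, limit read from the data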;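 further: 0% = full 14-3-3 plus peptide FRET controls and 100% = background without 14-3-3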
Target sequence (P63103 whole entry, looked up): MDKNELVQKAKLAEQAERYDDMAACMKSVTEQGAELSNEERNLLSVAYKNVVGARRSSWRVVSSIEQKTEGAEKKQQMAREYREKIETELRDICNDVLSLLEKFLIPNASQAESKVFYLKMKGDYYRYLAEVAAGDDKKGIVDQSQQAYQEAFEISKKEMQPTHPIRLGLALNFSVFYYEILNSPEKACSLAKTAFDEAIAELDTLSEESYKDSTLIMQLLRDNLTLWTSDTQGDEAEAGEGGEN
Pf gametocyte: kills late stage P. falciparum gametocytes; P. falciparum stage V gametocytes, ATP luminescence, 24 h; inhibition, % at 10.9 µM; 150,000 compounds, 0.065% hits; AID 743093;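 active means inhibition above the mean plus 3 SD of compounds within the control limits, set per campaign, cut at about 38% in these data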;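 further: 0% = DMSO wells and 100% = medium only without gametocytes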
Mcl1 Bid PPI: disrupts binding of human Mcl-1 to Bid peptide. 220,000 compounds, 0.97% hits. AID 1021. Q07820. inhibition, % at 21.7 µM. TR-FRET Mcl-1/Bid-Dy647 peptide binding, 1536-well;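 active means compounds that cut the binding signal by more than half at the single screening dose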;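 further: His-tagged Mcl-1 with europium anti-His antibody binding Bid BH3 peptide; 0% = Mcl-1 plus peptide wells and 100% = peptide-only wells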
Target sequence (Q07820 whole entry, looked up): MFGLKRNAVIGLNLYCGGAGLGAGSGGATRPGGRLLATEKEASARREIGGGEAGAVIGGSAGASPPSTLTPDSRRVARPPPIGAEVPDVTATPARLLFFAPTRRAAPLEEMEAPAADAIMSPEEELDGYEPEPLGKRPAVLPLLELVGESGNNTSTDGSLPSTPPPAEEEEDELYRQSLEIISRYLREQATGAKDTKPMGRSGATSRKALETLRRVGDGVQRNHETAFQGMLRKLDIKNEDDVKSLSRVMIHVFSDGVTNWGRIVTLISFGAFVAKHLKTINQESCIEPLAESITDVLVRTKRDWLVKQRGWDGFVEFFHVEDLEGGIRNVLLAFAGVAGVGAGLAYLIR
eIF4E-4G inh: inhibitors of eIF4E and eIF4G interaction in translation initiation; TR-FRET eIF4E-eIF4GI(517-606) binding, 2 h; inhibition, % at 21.7 µM; 220,000 compounds, 0.37% hits; AID 782;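 active means inhibition above about 30%, limit read from the data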;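 further: 0% = full FRET control wells and 100% = background wells lacking eIF4GI fragment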
Mcl1 Noxa PPI: Mcl-1/Noxa interaction inhibition | inhibition, % at 21.7 µM | 220,000 compounds, 1.5% hits | TR-FRET Mcl-1/Noxa peptide binding, 2 h;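 active means compounds that cut the protein-peptide binding signal by more than 50% relative to plate controls in a single-dose test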;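 further: His-tagged Mcl-1 with rhodamine Noxa BH3 peptide and terbium anti-His antibody; 0% = Mcl-1 plus Noxa peptide wells and 100% = peptide-only wells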
Bim-Mcl-1: human Bim-Mcl-1 interaction inhibition. inhibition, % at 10 µM. AID 1009. Q07820. 190,000 compounds, 0.1% hits. Bead-based flow cytometry, Bim peptide-Mcl-1 binding; in the data active means inhibition above about 40%;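 further: 0% = no compound tracer wells and 100% = peptide blocker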
Starred values were filed as active, the others as inactive; nt = no result shown; [ ] = dose if it differs, or a comment.

SMILES	14-3-3 Bad inh	Pf gametocyte	Mcl1 Bid PPI	eIF4E-4G inh	Mcl1 Noxa PPI	Bim-Mcl-1
Cc1cc(NC(=O)c2cc([N+](=O)[O-])cc([N+](=O)[O-])c2C)no1	1.9	7.4	-83.1	9.8	35.6	-2.0
CCOC(=O)C1=C(CC)OC(N)=C(C#N)C1c1ccc(NC(C)=O)cc1 (configuration not stated)	-7.4	9.1	-16.7	3.9	7.4	-1.0
COc1cc(-c2[nH]ncc2CN2CCN(Cc3cccs3)CC2)cc(OC)c1OC	-1.5	-8.7	-29.6	89.8*	6.8	-3.0
O=C(O)C1Cc2ccccc2CN1S(=O)(=O)/C=C/c1ccccc1 (configuration not stated)	85.6*	8.4	-31.3	1.6	41.4	-3.0
COc1ccc(N=Cc2cc(Cc3ccccc3Cl)cc([N+](=O)[O-])c2O)cc1OC	22.5	nt	-0.7	21.8	61.4*	-1.0
COc1ccccc1C1C2C(=O)N(c3ccccc3)C(=O)C2ON1c1ccccc1 (configuration not stated)	-7.7	-51.4	-3.1	0.0	2.4	-3.0
CCN1CCN(CCOc2ccccc2-c2ccccc2)CC1	28.7	-7.4	20.3	-1.9	12.3	-1.0
COC(=O)c1ccc(OCc2cc(=O)n3ccsc3n2)cc1	56.4	-1.9	65.0*	5.7	28.5	-5.0
CCS(=O)(=O)c1ccc(S(=O)(=O)CC)s1	13.2	nt	70.5*	6.4	-7.1	0.0
CC(C)(C)CC(=O)O/N=C(\N)c1ccccn1	5.9	15.8	85.4*	-2.4	-5.5	-6.0
CCCOc1ccc(-c2c(C(=O)N/N=C/c3ccc(OC)cc3)nnn2-c2nonc2N)cc1	5.1	6.1	-26.6	16.8	12.3	55.0*
CC(C)CC(=O)Nc1ncc([N+](=O)[O-])s1	7.8	-6.8	-26.5	-0.8	50.1	nt
O=C(O)C(Cc1ccccc1)N1C(=O)/C(=C/c2cccc3ccccc23)SC1=S (configuration not stated)	-2.9	nt	91.0*	10.6	78.2*	4.0
Cc1nc(SCC(=O)Nc2ccc(Cl)cc2[N+](=O)[O-])nc(C)c1C	3.0	7.0	-43.5	-0.7	3.8	3.0
COc1ccc(Nc2ncnc3sc(C)cc23)c(OC)c1	nt	0.1	nt	nt	nt	nt
Cc1ccc(C(=O)N2CC(=O)Nc3ccc(F)cc3C2c2ccc(F)cc2)cc1[N+](=O)[O-] (configuration not stated)	11.3	nt	52.7*	3.1	9.0	-4.0
CCOc1cccc2sc(Cl)nc12	-4.5	4.1	-22.1	-8.3	11.7	-4.0
Cc1ncc(CO)c(/C=N/NC(=O)c2ccc(Br)cc2)c1O	-5.2	nt	-76.1	-2.4	-9.0	-6.0
CN=c1scc(-c2ccco2)n1/N=C/c1ccc(O)c(O)c1	-27.2	-20.7	-40.5	-1.3	72.9*	-1.0
CC1=C/C(=C\c2ccc(Br)o2)C(=O)O1	7.5	nt	-4.6	17.3	71.2*	-6.0
O=C(CCNS(=O)(=O)c1ccc(Br)s1)N1CCCCC1	-7.2	-39.7	-25.3	-6.6	15.9	-1.0
O=C(O)CC(CCc1ccccc1)OC1OC(CO)C(O)C(O)C1O (configuration not stated)	18.9	nt	-60.0	-11.0	92.3*	nt
Cc1ccc(-c2nc(NC(=O)CSc3cc(C)c4ccccc4n3)ns2)cc1	75.4*	nt	-22.5	15.5	-212.1	-425.0
O=[N+]([O-])c1ccc(O)c(C=Nc2ccc3nc(-c4ccccc4)[nH]c3c2)c1	49.7	4.5	63.3*	-0.8	62.4*	0.0
Cc1ccccc1-c1ccc(Nc2ccc(N3CCOCC3)cc2)nn1	42.6	nt	12.3	3.9	69.3*	1.0
SMILES	14-3-3 Bad inh	Pf gametocyte	Mcl1 Bid PPI	eIF4E-4G inh	Mcl1 Noxa PPI	Bim-Mcl-1
Cc1ccc2[nH]c3c(c2c1)CCN1C(=O)OC(C)(C)C31C (configuration not stated)	-6.2	2.0	-18.6	-6.3	67.9*	-1.0
CSc1ccc(/C=C(\C(=O)O)c2ccc(S(=O)(=O)N3CCCCC3)s2)cc1	5.7	-12.2	0.7	8.4	14.4	8.0
Cc1ccccc1Nc1nc(N)nc(COC(=O)C(NC(=O)c2ccco2)C(C)C)n1 (configuration not stated)	-6.1	-10.2	-17.4	5.3	-12.1	0.0
O=C(NCc1ccc(F)cc1)C1(c2cccs2)CCOCC1	5.7	10.2	15.1	1.4	-5.3	-5.0
Fc1ccccc1N1CCN(CC2CC3C=CC2C3)CC1 (configuration not stated)	19.1	nt	-36.9	2.6	13.6	0.0
Cc1ccc(C23CC4CC(CC(CN)(C4)C2)C3)cc1	-3.6	-21.6	8.2	86.2*	-5.3	1.0
O=C(Nc1ccc(C(=O)OC[C@@H]2CCCN3CCCC[C@H]23)cc1)c1cccc(Br)c1	-5.2	7.3	-10.2	-0.3	17.1	-1.0
O=C(CSc1ncnc2c1cnn2-c1ccccc1)Nc1ccccc1	4.7	-18.8	-34.1	7.4	7.8	0.0
O=C(O)/C(=C\c1cccc([N+](=O)[O-])c1)c1ccc(S(=O)(=O)N2CCCCC2)s1	11.1	15.1	4.5	13.1	43.9	nt
COc1ccccc1N1C(=O)C=C(Sc2nc(C)cc(C)n2)C1=O	10.5	-6.5	-30.4	14.1	54.4*	nt
O=c1c2ccccc2nc(/C=C/c2cccnc2)n1CCc1ccccc1	68.3	3.3	95.2*	11.0	21.9	nt
COc1ccccc1Cc1nc2ccccc2n1S(=O)(=O)c1ccc(Cl)cc1	15.1	nt	59.4*	22.0	0.5	0.0
COCC1CCCN(Cc2cn(-c3ccccc3F)nc2-c2cc(C)sc2C)C1 (configuration not stated)	-5.0	6.7	-19.6	-1.7	-4.3	0.0
CC(=O)NC1C(Oc2ccccc2C)OC(CO)C(O)C1O (configuration not stated)	-1.2	16.2	-8.9	-0.3	5.2	0.0
O=C1NN(c2ccccc2)C(=O)/C1=C\c1cccc(OC(=O)c2cccs2)c1	11.7	3.3	16.1	2.1	57.3*	-3.0
C/C(=N/NC(=O)CNS(=O)(=O)c1ccc(C)cc1)c1cccc([N+](=O)[O-])c1	-3.4	11.7	-13.3	-2.8	-16.7	0.0
Cc1ccc(C(=O)Nc2nnc(CC(=O)N/N=C/c3ccncc3)s2)cc1	5.6	nt	16.8	8.9	63.2*	-2.0
COc1cccc(C(=O)Nc2cccc(C(=O)NCC(C)C)c2)c1	49.8	-13.7	-7.3	-1.6	16.6	-4.0
NC(=O)c1cccn1-c1ncc(C(F)(F)F)cc1Cl	9.1	-19.3	83.3*	0.7	13.2	-4.0
CCOC(=O)N1CCN(C(=O)COc2ccc3c(c2)C(=O)CC2(CCN(C(C)=O)CC2)O3)CC1	95.4*	13.8	-5.1	-2.5	-14.0	0.0
CC1Cc2ccccc2N1CC(=O)NC(=O)NC1CCCCC1 (configuration not stated)	1.8	-10.5	-57.7	0.2	-6.6	-3.0
C=CCn1c(SCC(=O)Nc2cc(C)on2)nc2sc(CC)cc2c1=O	7.9	12.4	-15.0	-3.7	5.7	-4.0
COc1ccccc1N1CCN(c2nccc(C)n2)CC1	nt	-6.8	nt	nt	nt	nt
C(=N\N1CCN(Cc2ccccc2)CC1)/c1ccccc1	3.7	-7.1	-72.9	-1.5	-5.3	nt
